# Source: PubChem BioAssay (National Center for Advancing Translational Sciences (NCATS))
# FLuc modulator: firefly luciferase modulation, counter-screen for miR-21 project; Potency, µM (series often up to 57.5 µM), inactives show top-dose activity change, negative = inhibition, actives largely listed as inhibitors; P08659; purified FLuc, Km substrates, luminescence inhibition; 360,000 compounds, 6.9% hits;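 further: plate controls were vehicle for no effect and reference inhibitor for full effect; nearly all actives have a fitted effect of over 55% in size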
# Target sequence (P08659 whole entry, looked up): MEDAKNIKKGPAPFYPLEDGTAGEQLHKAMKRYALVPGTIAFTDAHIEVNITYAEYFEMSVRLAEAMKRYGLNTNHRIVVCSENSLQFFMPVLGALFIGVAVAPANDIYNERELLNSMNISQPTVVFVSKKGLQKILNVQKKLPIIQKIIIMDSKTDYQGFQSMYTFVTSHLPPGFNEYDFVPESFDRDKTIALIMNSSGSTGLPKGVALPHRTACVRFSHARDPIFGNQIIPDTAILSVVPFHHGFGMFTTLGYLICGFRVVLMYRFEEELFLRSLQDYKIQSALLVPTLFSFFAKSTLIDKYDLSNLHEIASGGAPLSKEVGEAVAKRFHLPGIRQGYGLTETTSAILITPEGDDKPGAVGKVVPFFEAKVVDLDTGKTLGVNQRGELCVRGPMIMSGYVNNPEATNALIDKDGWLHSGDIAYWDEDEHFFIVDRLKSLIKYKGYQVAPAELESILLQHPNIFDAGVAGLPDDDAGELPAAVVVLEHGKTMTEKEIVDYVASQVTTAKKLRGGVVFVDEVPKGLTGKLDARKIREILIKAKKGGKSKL
#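 Biochemical qHTS of compounds, final roughly 60 µM downward over six points, against 10 nM purified firefly luciferase using Km concentrations of substrates (10 uM D-luciferin, 10 uM ATP) in Tris acetate pH 7.5 buffer; luminescence output.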
# ELG1 DNA repair: blocks ELG1-dependent DNA repair in HEK293T cells; 330,000 compounds, 2.3% hits; Potency, µM (highest dose often 46.1 µM), without a hit: at the highest dose activity change, negative = inhibition, most hits filed as inhibitors; AID 504467; HEK293T ELG1-luciferase reporter, luminescence, 16 h; DNA damage induced by 5-fluorouridine; further: on the % scale 0 is the no-effect control and ±100 the full control effect; nearly all actives have a fitted effect of over 55% in size
#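 Reporter activity after DNA damage by 5-fluorouridine is monitored. Compound-treated cells incubate 16 hr at 37 °C, then ONE-Glo is added for 30 min before luminescence reading.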
# ELG1 genotoxic: induces genotoxicity in HEK293T cells with luciferase-tagged ELG1 | Potency, µM (titrated, usually from 46 µM), inactives show top-dose activity change, positive = activation, hits mostly activators | HEK293T ELG1-luciferase reporter, luminescence, 16 h | 330,000 compounds, 1.3% hits; further: % of control where 0% means no effect; nearly all actives have a fitted effect of over 60% in size
#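 DMSO vehicle served as control against compound-treated ELG1-luciferase HEK293T cells; exposure lasted 16 hr at 37 °C and 5% CO2, followed by ONE-Glo luminescence detection after 30 min.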
# NPC1 prom act: NPC1 promoter activation | Huh7 NPC1 promoter luciferase reporter, 24 h | Potency, µM (titrated, usually from 9.22 µM), without a hit: at the highest dose activation, most hits filed as activators | 320,000 compounds, 2.4% hits | AID 485313; further: % of control where 0% means no effect; nearly all actives have a fitted effect of over 60% in size
#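 Compounds in DMSO were transferred onto Huh7 NPC1-luciferase reporter cells pre-incubated 2 h; after 24 h at 37 °C, Amplite reagent was dispensed and luminescence recorded 10 min later.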
# Rab9 promoter act: activators of Rab9 promoter; Potency, µM (doses to about 9.22 µM), inactives show at the highest dose activation, negative = inhibition, usual class: activators; Huh7 Rab9 promoter-luciferase reporter, luminescence, 24 h; AID 485297; 320,000 compounds, 2.8% hits; further: % of control where 0% means no effect; nearly all actives have a fitted effect of over 60% in size
#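 Rab9 promoter-driven luciferase in stably transfected Huh7 cells; 1500 cells/well rested 2 h, exposed to compound in DMSO for 24 h at 37 °C, 5% CO2. Luminescence read 10 min after adding luciferase reagent at ambient temperature.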
# SMN2 splice up: enhancers of SMN2 splice variant expression. HEK293 SMN2-luciferase splicing reporter, luminescence, 30-36 h. Potency, µM (doses to about 46.1 µM), for inactives: at the top dose activity change, positive = activation, actives largely listed as activators. 210,000 compounds, 2.8% hits. AID 1458; further: % of control where 0% means no effect; nearly all actives have a fitted effect of over 55% in size
#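 qHTS luciferase splicing reporter: luminescence rises when SMN2 exon 7 is included in transfected HEK293 cells. Compound exposure lasted 30-36 h at 37C, with 4.5 mM final sodium butyrate as control, followed by a ONE-Glo read.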
# * = called active by the depositor; ? = inconclusive; / = not tested or not shown; [ ] = dose if it differs, or a comment. This is a sample that favours compounds with a hit; in the whole collection about 9.4% have one here. The call rests on the fitted dose curve; in most records, active means well fitted curve in the direction sought with a large enough effect; inconclusive means small, poorly fitted or top-dose-only effect, or another doubt; inactive means no such curve, though single readings can be large; an effect the other way counts as inactive or inconclusive. Potency means the concentration at half of the fitted maximal effect.
SMILES,FLuc modulator,ELG1 DNA repair,ELG1 genotoxic,NPC1 prom act,Rab9 promoter act,SMN2 splice up
NC(=S)n1[nH]c(-c2ccc([N+](=O)[O-])cc2)c(N=Nc2ccc(Cl)cc2)c1=O,-12.5%,2.91µM*,-10.3%,-40.5%,-52.9%,-46.5%
CCSc1oc(-c2cccs2)nc1S(=O)(=O)c1ccc(Br)cc1,-3.1%,/,/,/,/,7.9%
O=C(CN1CCN(Cc2ccccc2)CC1)N/N=C/c1ccc(Br)s1,0.7%,9.2µM*,-11.1%,0.5%,-8.9%,/
COc1ccc(-c2nc(CSCC(=O)NCCC(C)C)c(C)o2)cc1OC,-5.7%,/,/,/,/,3.4%
CC(=O)c1ccc(S(=O)(=O)Nc2ccc(-c3ccc(N4CCCCC4)nn3)cc2)cc1,8.49µM*,/,/,/,/,/
CCc1ccc(S(=O)(=O)Nc2cccc(-c3ccc(N4CCC(C)CC4)nn3)c2)s1,1.35µM*,/,/,/,/,/
c1ccc(-n2nnc3c(N4CCOCC4)ncnc32)cc1,1.51µM*,?,?,0.316µM*,0.316µM*,11.6%
O=C(Nc1ccc(Cl)cc1)N1CCN(c2ccccc2)CC1,?,-7.5%,-1.6%,4.4%,11.0%,-4.2%
CCn1c2ccccc2c2cc(NC(=O)COC(=O)c3cc(OC)c(OC)cc3OC)ccc21,-1.3%,9.2µM*,-3.9%,-3.9%,-7.6%,-25.1%
N#CCc1ccccc1[N+](=O)[O-],/,/,/,/,/,-4.1%
CCOC(=O)CSc1nnc(-c2ccccc2)c(-c2ccccc2)n1,-2.7%,-5.3%,-2.0%,-4.0%,-0.8%,/
O=C(CSc1nc(-c2cccs2)nc2cc(=O)[nH]n12)Nc1cccc(C(F)(F)F)c1,-16.3%,/,/,/,/,/
CC(C)c1nc2cc3ccccc3cc2[nH]1,19µM*,12.8%,2.6%,13.0%,18.5%,-21.8%
CC(=O)c1ccc(NC(=O)c2cc(Cl)sc2Cl)cc1,15.1µM*,?,?,2.82µM*,2.24µM*,12.6µM*
O=C(N/N=C/c1ccco1)c1ccc(NC(=O)c2ccccc2Cl)cc1,4.5%,4.0%,-0.8%,1.1%,1.2%,1.9%
CC(C)(C)OC(=O)N1CCC(c2c(C(=O)N3CCN(c4ccc(Cl)cc4)CC3)cnn2-c2ccc(F)cc2F)CC1,-7.2%,/,/,/,/,/
c1ccc(NC2=Nc3ccccc3CS2)cc1,2.69µM*,?,?,1.78µM*,3.16µM*,11.2µM*
CCOc1ccc(/C=N/NC(=O)c2ccccc2NC(=O)c2ccc(OC)cc2)cc1,0.379µM*,?,13.5%,?,?,119.1%
Cc1nc(-c2ccc(NC(=O)c3ccccc3C)cc2)cs1,3.38µM*,?,13.0%,1.41µM*,1.58µM*,/
COc1ccccc1/C=C/C(=O)Nc1ccc(N2CCOCC2)cc1,-6.0%,24.6%,4.8%,-36.6%,-0.5%,-3.1%
CSc1cccc(NC(C)=O)c1,-15.1%,-13.8%,0.5%,1.6%,-1.4%,5.5%
Cc1c(C(C)(C)C)s/c(=N/S(=O)(=O)c2ccccc2)n1C,4.3%,4.2%,1.5%,4.3%,2.4%,/
c1cc2c(cn1)cnc1cscc12,1.1%,8.2µM*,-3.3%,4.0%,-3.5%,11.8%
CCNc1ncc2nc(-c3ccc(OC)cc3)c(=O)n(Cc3cccc(OC)c3)c2n1,/,/,/,/,/,-3.2%
Cc1ccn2c(C(=O)c3ccc(Cl)cc3)cnc2c1,2.13µM*,?,1.16µM*,3.55µM*,1.41µM*,21.9%
SMILES,FLuc modulator,ELG1 DNA repair,ELG1 genotoxic,NPC1 prom act,Rab9 promoter act,SMN2 splice up
O=C(O)/C=C/C(=O)Nc1ccc(-n2nccc2C(F)(F)F)cc1,16.9µM*,14.9%,1.2%,-1.4%,9.3%,/
Cc1ccc(N2C(=O)C(CC(=O)Nc3ccc(F)cc3)N(CCC3=CCCCC3)C2=O)cc1 (centres undefined),-7.8%,/,/,/,/,11.8%
Cc1ccc(CN2C(=O)c3ccccc3Sc3ccc(C(=O)NCc4ccco4)cc32)cc1,-8.7%,/,/,/,/,/
Cc1nn(Cc2c(F)c(F)c(F)c(F)c2F)c(C)c1NC(=O)c1cccc(COc2ccc(Cl)cc2)c1,12µM*,?,12.6%,?,?,17.8µM*
O=C(NC(=S)NC1CCCC1)c1ccccc1,16.9µM*,?,?,?,?,/
Nc1c(C(=O)Nc2ccc(OC(F)(F)F)cc2)nnn1Cc1ccccc1,-0.6%,/,/,/,/,-5.2%
O=C(Nc1ccc(OC(=O)c2cccs2)cc1)c1ccco1,2.69µM*,?,?,0.0%,9.7%,19.0%
CCCC1CC(C)(c2csc(Nc3ccc(OCC)cc3)n2)OC1=O (centres undefined),19µM*,-7.4%,7.8%,0.1%,-1.6%,-92.0%
CC(=O)Nc1ccccc1C=C1c2ccccc2-c2ccccc21,/,/,/,/,/,5.8%[9.22 µM]
CCCC(=O)c1ccc2c(c1)OCCO2,?,?,20.2%,11.0%,18.6%,17.1%
O=C(c1ccc(C(F)(F)F)cc1)n1ccc(-c2cccs2)n1,15.1µM*,-8.8%,0.2%,-3.2%,1.4%,/
CCOc1cccc(-c2cc(C(=O)N/N=C/c3ccc(OC)c(CN4CCOCC4)c3)c3ccccc3n2)c1,6.01µM*,23.1µM*,-8.2%,-4.3%,-1.4%,-26.8%
